# Data: PubChem BioAssay AID889 (National Center for Advancing Translational Sciences (NCATS), 2007)
# Screen size: about 75,000 compounds; about 15 (0.02%) were called active. Inconclusive results (about 3%) are left out. The sample holds actives, similar compounds and a random draw of the others, so the mix is not that of the screen. Calls follow the shape of the dose curve; as a rule, active = well fitted inhibition curve with a large enough effect in the main read-out, with a control signal flat (not every such curve was filed as active); inconclusive = small, poorly fitted or top-dose-only effect, or a change in a side signal; inactive = flat fitted curve, though single readings scatter.
# Molecular target: Caspase-7 (Homo sapiens) (UniProt P55210)
# Sequence (P55210 24-198 limits assumed): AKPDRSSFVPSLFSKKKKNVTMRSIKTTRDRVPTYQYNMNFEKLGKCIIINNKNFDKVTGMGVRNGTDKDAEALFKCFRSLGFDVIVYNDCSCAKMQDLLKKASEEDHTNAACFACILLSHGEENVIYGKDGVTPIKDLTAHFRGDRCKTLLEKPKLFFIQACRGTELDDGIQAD
# Sequence (P55210 207-303 limits assumed): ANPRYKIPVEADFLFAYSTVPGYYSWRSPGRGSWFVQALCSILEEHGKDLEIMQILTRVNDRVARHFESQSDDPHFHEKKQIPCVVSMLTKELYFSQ
# Assay: qHTS Assay for Allosteric/Competitive Inhibitors of Caspase-7; also: % of control where 0% means no effect
# Details: recombinant caspase-7, Ac-DEVD-AFC fluorescence rate; series mostly up to 57.5 µM
# Source text: NIH Molecular Libraries Screening Centers Network [MLSCN]
# NIH Chemical Genomics Center [NCGC]
# PI Name: Dr. James Wells,
# Dr. Enrique Perez-Paya, Dr.Janice Williams, Dr. Dennis Wolan, a person
# The caspases (Cysteine Aspartyl Protease) comprise a related family of 14 dimeric proteases that are critical mediators of apoptosis (programmed cell death) and inflammation. The caspases represent an important class of drug targets for stroke, ischemia, cancer and inflammatory diseases. […] One goal of this project was to identify compounds that act as allosteric inhibitors via stabilizing the procaspase form of the enzyme. Previous work in Well's laboratory has shown that such allosteric inhibitors can be identified and these act by binding at the dimer interface of enzyme (Hardy, Lam et al., 2004).
# The biochemical assay was configured using purified caspase 7 at a high enzyme concentration to promote formation of the homodimers and thus facilitate the identification of allosteric inhibitors. The overall goal was to identify reversible inhibitors with better drug-like properties than the currently available set of aspartyl-containing peptidomimetics that covalently bind the active site. Caspase 7 was assayed using the profluorescent substrate Ac-DEVD-AFC. After initiation of the assay with substrate the plates were rapidly read using an automated robotic system (Kalypsys, Inc.) to maintain consistent timing. A kinetic mode of detection was used where the initial rate was collected (estimated final product formation was ~10%). Compounds were screened as a concentration-titration series that ranged from 57 uM to 0.7 nM. Below is the protocol used for caspase 7.
# NCGC Assay Protocol Summary:
# Caspase 7 was prepared in buffer (50 mM HEPES pH 7.5, 50 mM KCl, 200 mM NaCl, 10 mM DTT, 0.1% CHAPS) at a concentration of 66.6 nM and 3 uL was dispensed to all wells using black solid Kalypsys 1536-well plates. 20 nL of DMSO containing compounds was added using a pin-tool (Kalypsys Inc.) to columns 5-48. Then 20 nL of DMSO solution from a control plate was added to columns 1-4. Controls were: Column 1, 16 point titration with each concentration in duplicate (1:1 dilutions in DMSO; final starting concentration was 57 uM) of the caspase 7 inhibitor Ac-DEVD-CHO (Alexis Biochemicals); Column 2, a 16 point titration with each concentration in duplicate of the free AFC fluorophore prepared in DMSO (Alexis Biochemicals), final starting was 40 uM; Column 3 neutral (DMSO only) control; Column 4: DMSO alone, to serve as a negative control (no substrate was added). Then 1 uL of 20 uM the substrate Ac-DEVD-AFC (Alexis Biochemicals) prepared in the same buffer was dispensed to all wells except columns 2 and 4 and the plates were immediately transferred (< 1 min) to the Viewlux. The plates were then exposed using 405 nm excitation/520 nm emission filters for 4 sec and read at 20 sec intervals for 3 min. Final enzyme concentration was 50 nM and the final substrate concentration was 5 uM.
# Concentration-response curves were fitted to the data calculated from slope of the linear regression of fluorescent intensity versus time (the rate). The concentration-effect curves were then classified based on curve quality (r2), response magnitude and degree of measured activity. […] Inconclusive compounds had appreciable concentration-dependent effects on both the measured rate and the interpolated basal fluorescence intensity at the start of the reaction but where the basal fluorescent intensity was marginal (e.g. < 10-fold). Inconclusive compounds also encompass highly fluorescent compounds (>100-fold increases in fluorescent intensities values relative to controls) where artificial concentration-dependent decreases in the rate occurred at high compound concentrations due to fluorescent interferences.
# Keywords: Caspase 7, proteases, profluorescent, MLSMR, MLSCN, NIH Roadmap, qHTS, NCGC
row,Compound,"activity change, negative = inhibition"
1,Cc1c(S(=O)(=O)O)oc2c1C(=O)C(=O)c1c-2ccc2c1CCCC2(C)C,inactive
2,O=C(c1cccs1)N1CCN(Cc2ccc3c(c2)OCO3)CC1,inactive
3,CCC(C)(C)n1nnnc1C(c1cccs1)N1CCN(Cc2ccccc2)CC1 (configuration not stated),inactive
4,CCC(Oc1ccccc1)C(=O)NCc1cccnc1 (configuration not stated),inactive
5,COC(=O)[C@@H]1C[C@@]2(O)[C@H](O)[C@H](O)[C@H](O)C[C@H]2N1Cc1ccc(C(C)(C)C)cc1,inactive
6,COC(=O)[C@@H]1C[C@@]2(O)[C@H](O)[C@H](O)[C@H](O)C[C@H]2N1CC1CCCCC1,inactive
7,CC(C)=CCC/C(C)=C/CC/C(C)=C/CC/C(C)=C/CO,inactive
8,C[C@H]1CC[C@H](C(=O)O)N[C@@H]1c1ccc(C#Cc2ccccc2)cc1,1.78% [at 11.5 µM] (inactive)
9,Cc1ccc(N(CC(O)CN2CCCC2)S(=O)(=O)c2ccccc2)cc1 (configuration not stated),inactive
10,C=C[C@](C)(O)CCC1C(=C)CCC2[C@@](C)(CO)CCC[C@@]12C (some centres not stated),inactive
11,Cn1cccc1Cc1nnc(SCC(=O)NCc2ccc3c(c2)OCO3)n1CCc1ccccc1,inactive
12,CCCCCNC(=O)Cc1ccc(OC)cc1,inactive
13,CCOc1cc(S(=O)(=O)NC2CC(C)(C)NC(C)(C)C2)ccc1F,inactive
14,CC(=O)Oc1c2c(c3c(c1CC=C(C)C)O[C@@]14C(=CC5CC1C(C)(C)OC4(C/C=C(\C)C(=O)O)C5=O)C3=O)OC(C)(CCC=C(C)C)C=C2 (some centres not stated),inactive
15,COc1cc(OC)c2c(c1Cl)OC1(C2=O)C(O)=CC(=O)CC1C (configuration not stated),inactive
16,CC(C)[C@H]1CC[C@@H](C)C[C@H]1O,inactive
17,CC1(C)C=CC(=O)[C@]2(C)C1CC(=O)[C@]1(C)C2CC[C@@]2(C)C(c3ccoc3)OC(=O)C3OC321 (some centres not stated),inactive
18,O=C(COc1ncnc2ccccc12)NC(=O)NCc1ccccc1,inactive
19,CN(CCOc1ccc(CC2SC(=O)NC2=O)cc1)c1ccccn1 (configuration not stated),inactive
20,Cc1oc(C)c(C(=O)NCCCC(=O)O)c1C(=O)NCCCC(=O)O,inactive
21,CN1CCC(CNC(=O)c2ccc(-n3c(=O)c(=O)[nH]c4ccccc43)cc2)CC1,inactive
22,Cn1c(=O)cc(SCC(=O)N2CCN(C(=O)c3ccco3)CC2)c2ccccc21,inactive
23,CNc1ncnc2ccc(-c3cccc(NS(C)(=O)=O)c3)cc12,inactive
24,CC1(C)OC2CC3C4CCC5=CC(=O)CCC5(C)C4(F)C(O)CC3(C)[C@]2(C(=O)CCl)O1 (some centres not stated),inactive
25,COc1ccccc1N1CCN(C[C@@H]2CN3C(=O)N(C)c4ccccc4C3=N2)CC1,inactive
26,CC(C)(O)CCC(O)[C@@](C)(O)C1CC[C@]2(O)C3=CC(=O)C4CC(O)C(O)C[C@]4(C)C3CC[C@]12C (some centres not stated),inactive

row,Compound,"activity change, negative = inhibition"
1,c1ccc2cc3[nH]c(CN4CCCCC4)nc3cc2c1,inactive
2,O=C(OCc1nnc(-c2ccccc2)o1)c1ccc2c(c1)C(=O)N(CCc1ccccc1)C2=O,inactive
3,Cc1cccc(-n2c(O)c(C=Nc3ccccc3N)c(=O)[nH]c2=O)c1,inactive
4,COc1cccc(OCC(O)CN2CCN(CCO)CC2)c1 (configuration not stated),inactive
5,Clc1ccc(C=NC23CN4CN(CN(C4)C2)C3)cc1,inactive
6,COC(=O)C1=C(N)Oc2cc(C)oc(=O)c2C1c1cccnc1 (configuration not stated),inactive
7,O=C(C1=C(O)C(=O)N(Cc2ccccc2)C1c1cccnc1)c1ccco1 (configuration not stated),inactive
8,O=C1CCCC(O)=C1C=NCCc1ccccc1,inactive
9,CC(=O)OCC(=O)C1CCC2C3CCC4=CC(=O)CC[C@@]4(C)C3CC[C@]12C (some centres not stated),inactive
10,CCC1=C(OC(=O)N(CC)CC)N2C(=O)OC(=NCCc3c[nH]c4ccccc34)[C@]2(C)[C@H]2C1=CC[C@H]1C(=O)N(CC)C(=O)[C@H]12,inactive
11,COc1ccc(C2C(C(=O)N3CCN(c4ccc(OC)cc4)CC3)c3ccccc3C(=O)N2C)cc1 (configuration not stated),inactive
12,CCOC(=O)Cn1c(=O)oc2cc(S(=O)(=O)N(C)Cc3ccco3)ccc21,inactive
13,CCCOc1ccc2c3c(c(=O)oc2c1OCCC)CCC3,inactive
14,Cc1noc(C)c1CSc1nc2cc(S(=O)(=O)N3CCOCC3)ccc2o1,inactive
15,CN(C)/C=N/c1cc(=O)n(C)c(=O)n1CC1CC1,inactive
16,CCOC(=O)c1c(-n2cnnn2)sc(C)c1C,inactive
17,N#CCC(=O)NC(=O)NCC1CC1,inactive
18,COC1[C@H](OC(N)=O)C(O)[C@H](Oc2ccc3c(O)c(NC(=O)c4ccc(O)c(CC=C(C)C)c4)c(=O)oc3c2C)OC1(C)C (some centres not stated),inactive
19,COc1ccc(CCN=C2SCC(=O)N2C)cc1OC,inactive
20,CCC(CC)C(=O)Nc1cc(C(=O)OC)cc(C(=O)OC)c1,inactive
21,O=C(c1cccnc1NCc1ccccc1)N1CCOCC1,inactive
22,Nc1ncnc2c1ncn2C1CC(O)C(CO)O1 (configuration not stated),inactive
23,C=CC(=O)c1ccc2ccccc2c1,inactive
24,CC(C)(C)c1ccc(NC(=O)NCc2ccco2)cc1,inactive
25,COc1c(C(C)C)oc2cc3oc(=O)ccc3cc12,inactive
26,Cc1csc(-c2nc3ccccc3n2C)n1,inactive
